Values joined by “and” are separate entries in the source; they are usually repeats but may differ in a detail not shown here. Equal entries are not always repeated. The whole screen tested about 5,500 compounds, of which about 2,000 (36%) were called active. About 18% were inconclusive and are not listed. No stated cut-off is given here; in the data, active means normalized growth mostly below about 0.91 (no sharp cut-off); inconclusive means no clear call, values can overlap the other calls; inactive means mostly above about 0.92. The list shows a part of the results.
Assay: chemical genetic growth profiling, strain panel (AID 1159580);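 further: tested at 20 µM; growth read once vehicle control cultures reached saturation at 30 °C; 1 = growth at the plate median or of vehicle wells; lower values mean less growth of the strain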
Details: S. cerevisiae deletion strains, growth OD

Measured: normalized growth

C[C@@H]1CC2C3C[C@H](F)C4=CC(=O)C=C[C@]4(C)[C@@]3(F)[C@@H](O)C[C@]2(C)[C@@]1(O)C(=O)COC(=O)C(C)(C)C (some centres not stated)
inactive: locus YAL021C, strain ccr4, hits give low values 0.995 | locus YAL026C, strain drs2, hits give low values 1 | locus YAL030W, strain snc1, hits give low values 0.98 | locus YBL061C, strain skt5, hits give low values 0.994 | locus YBR009C, strain hhf1, hits give low values 0.972 | locus YBR021W, strain FUR4, hits give low values 1.01 | locus YBR023C, strain chs3, hits give low values 0.983 | locus YBR171W, strain sec66, hits give low values 0.998 | locus YBR229C, strain ROT2, hits give low values 1 | locus YBR231C, strain swc5, hits give low values 0.98 | locus YBR279W, strain paf1, hits give low values 0.986 | locus YCL011C, strain gbp2, hits give low values 1.01 | locus YCL016C, strain dcc1, hits give low values 0.995 | locus YCL029C, strain bik1, hits give low values 0.992 | locus YCL069W, strain vba3, hits give low values 1 | locus YCR088W, strain abp1, hits give low values 1.01 | locus YDL005C, strain med2, hits give low values 1 | locus YDL035C, strain GPR1, hits give low values 0.982 | locus YDL040C, strain nat1, hits give low values 0.985 | locus YDL074C, strain BRE1, hits give low values 1 | locus YDL101C, strain DUN1, hits give low values 1.01 | locus YDL134C, strain PPH21, hits give low values 0.98 | locus YDL185W, strain tfp1, hits give low values 1 | locus YDL192W, strain arf1, hits give low values 1.01 | locus YDR001C, strain nth1, hits give low values 0.998 | locus YDR069C, strain doa4, hits give low values 0.991 | locus YDR101C, strain arx1, hits give low values 0.97 | locus YDR137W, strain rgp1, hits give low values 1 | locus YDR150W, strain NUM1, hits give low values 0.999 | locus YDR159W, strain sac3, hits give low values 0.991 | locus YDR162C, strain NBP2, hits give low values 0.987 | locus YDR195W, strain ref2 0.911 | locus YDR297W, strain sur2, hits give low values 0.993 | locus YDR318W, strain mcm21, hits give low values 1.01 | locus YDR334W, strain swr1, hits give low values 1 | locus YDR335W, strain msn5, hits give low values 0.995 | locus YDR388W, hits give low values 1.01 | locus YDR392W, strain spt3, hits give low values 1 | locus YDR502C, strain sam2, hits give low values 1 | locus YEL003W, strain gim4, hits give low values 1 | locus YEL037C, strain rad23, hits give low values 0.994 | locus YEL061C, strain CIN8 (second series), hits give low values 1.01 | locus YEL061C, strain CIN8, hits give low values 1 | locus YER015W, strain faa2, hits give low values 0.996 | locus YER016W, strain bim1, hits give low values 0.99 | locus YER110C, hits give low values 1.02 | locus YER111C, strain swi4, hits give low values 0.999 | locus YER155C, strain BEM2 (second series), hits give low values 0.991 | locus YER155C, strain BEM2, hits give low values 1.01 | locus YER167W, strain BCK2, hits give low values 0.997 | locus YFR010W, strain ubp6, hits give low values 0.997 | locus YGL078C, strain dbp3, hits give low values 1.01 | locus YGL086W, strain mad1, hits give low values 0.983 | locus YGL167C, strain pmr1, hits give low values 0.989 | locus YGL173C, strain kem1, hits give low values 0.994 | locus YGL227W, strain vid30, hits give low values 1.01 | locus YGL240W, strain doc1, hits give low values 0.971 | locus YGL248W, strain PDE1, hits give low values 1.01 | locus YGL253W, strain hxk2, hits give low values 1.01 | locus YGR135W, strain pre9, hits give low values 1.05 | locus YGR252W, strain gcn5, hits give low values 1.06 | locus YHR013C, strain ard1, hits give low values 0.965 | locus YHR027C, strain rpn1, hits give low values 0.998 | locus YHR030C, strain SLT2, hits give low values 1 and 0.992 | locus YHR079C, strain IRE1 (second series), hits give low values 1 | locus YHR079C, strain IRE1, hits give low values 0.972 | locus YHR094C, strain hxt1, hits give low values 1.01 | locus YHR129C, strain ARP1, hits give low values 1.01 | locus YHR142W, strain chs7, hits give low values 1.01 | locus YHR200W, strain rpn10, hits give low values 1 | locus YIL066C, strain RNR3, hits give low values 0.997 | locus YIL073C, strain SPO22, hits give low values 0.995 | locus YIL125W, strain kgd1, hits give low values 1 | locus YIR030C, strain dcg1, hits give low values 1 | locus YJL092W, strain hpr5, hits give low values 1 | locus YJL095W, strain BCK1 (second series), hits give low values 0.989 | locus YJL095W, strain BCK1, hits give low values 1.03 and 0.963 | locus YJL115W, strain asf1, hits give low values 0.993 | locus YJL129C, strain trk1, hits give low values 1 | locus YJL134W, strain LCB3, hits give low values 1 | locus YJL154C, strain vps35, hits give low values 0.997 | locus YJL164C, strain tpk1, hits give low values 0.989 | locus YJL166W, strain qcr8, hits give low values 0.966 | locus YJL168C, strain set2, hits give low values 1.01 | locus YJL187C, strain SWE1 (second series), hits give low values 1 | locus YJR043C, strain POL32, hits give low values 0.983 | locus YJR066W, strain TOR1, hits give low values 0.944
